The whole screen tested about 350,000 compounds, of which about 5,500 (1.6%) were called active.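 How the source made its calls: active means significant combined selectivity score with lowered wild-type GFP, culture density cut under 30%, mutant RFP and density less affected; inactive means any of these conditions unmet.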 The sample as a whole holds a higher share of actives than the screen did.
Test: reduced GFP signal of wild-type E. coli, primary screen, bacterial rRNA inhibitor project, GFP/RFP fluorescence, OD600, single point (AID 720706)
Conditions: E. coli WT GFP vs humanized-ribosome RFP mutants, 24 h; GFP signal change (wild-type ribosome): stronger effect = lower value, DMSO median 0, no signal -100; OD600 change: measured here: OD600 growth, DMSO median 0, no signal -100; RFP signal change: measured here: RFP humanized mutant strains, DMSO median 0, no signal -100, concentration not given here
For COc1ccc(CC2(CO)CCN(Cc3cnn(C)c3)CC2)cc1, the GFP signal change (wild-type ribosome) was 25.9% (inactive), the OD600 change was 13% and the RFP signal change was 1.82%.
With C[C@H](O)C#Cc1cnc2c(c1)C(=O)N([C@H](C)CO)C[C@H](C)[C@@H](CN(C)C(=O)Nc1ccc(F)cc1)O2 the GFP signal change (wild-type ribosome) was 1.18% (inactive), the OD600 change was 9.67% and the RFP signal change was -3.38%.
With COc1cnc(-c2ccccn2)nc1Oc1ccc(C(C)(C)C)cc1 the GFP signal change (wild-type ribosome) was -55.5% (inactive), the OD600 change was -80% and the RFP signal change was -19.6%.
For COc1ccccc1CNC(=O)C[C@@H]1CC[C@@H]2[C@@H](COc3ccc(NC(=O)Nc4ccc(F)c(F)c4)cc3C(=O)N2C)O1, the GFP signal change (wild-type ribosome) was -9.44% (inactive), the OD600 change was -10.3% and the RFP signal change was -1.71%.
With COc1cccc(-c2ccc3c(c2)[C@@H]2[C@@H](CCN2C(=O)CN2CCOCC2)[C@H](CO)N3)c1 the GFP signal change (wild-type ribosome) was -1.73% (inactive), the OD600 change was 12.1% and the RFP signal change was -1.6%.
For C[C@@H]1CCCCO[C@@H](CN(C)S(=O)(=O)c2cccs2)[C@H](C)CN([C@H](C)CO)C(=O)c2cc(NC(=O)CCCN(C)C)ccc2O1, the GFP signal change (wild-type ribosome) was 0.863% (inactive), the OD600 change was 4.81% and the RFP signal change was -0.962%.
For COc1ccc2c3c(n(C)c2c1)[C@@H](CO)N(C)CC31CN(S(=O)(=O)c2cccs2)C1, the GFP signal change (wild-type ribosome) was 0.733% (inactive), the OD600 change was -9.82% and the RFP signal change was -0.435%.
For CNC[C@H]1Oc2ccccc2CC(=O)N(C)C[C@H]1C, the GFP signal change (wild-type ribosome) was 1.46% (inactive), the OD600 change was 4.75% and the RFP signal change was -1.05%.
For COC(=O)c1c(C)oc(C)c1S(=O)(=O)NCc1ccc(Cl)cc1, the GFP signal change (wild-type ribosome) was -11.3% (inactive), the OD600 change was -4.55% and the RFP signal change was -0.764%.
With O=C(CSc1nc2ccccc2[nH]1)N/N=C/C=C\c1ccccc1[N+](=O)[O-] the GFP signal change (wild-type ribosome) was -28.1% (active), the OD600 change was 3.26% and the RFP signal change was 1.21%.
In the case of N#CC1=C(N)Oc2n[nH]c(CSc3ccccc3)c2C12C(=O)Nc1ccccc12 (stereo not given), the GFP signal change (wild-type ribosome) is reported as -4.64% (inactive), the OD600 change is reported as -0.706% and the RFP signal change is reported as 2.2%.
For Cc1ccc(C)c(NC(=O)NNC(=O)c2ccc3ccccc3c2O)c1, the GFP signal change (wild-type ribosome) was 7.08% (inactive), the OD600 change was 7.28% and the RFP signal change was -0.547%.
With C[C@H](CO)N1C[C@H](C)[C@H](CN(C)CC2CCCCC2)Oc2ccc(NC(=O)CCCCCC(=O)Nc3ccccc3N)cc2C1=O the GFP signal change (wild-type ribosome) was 3.67% (inactive), the OD600 change was 1.29% and the RFP signal change was 2.33%.
For CN(C)CCOc1ccc(Cl)cc1C(C)(C)C, the GFP signal change (wild-type ribosome) was -1.5% (inactive), the OD600 change was 4.96% and the RFP signal change was 1.97%.
In the case of O=C(C[C@@H]1C[C@H]2c3cc(NS(=O)(=O)c4ccc(F)cc4)ccc3O[C@H]2[C@H](CO)O1)NC1CCCC1, the GFP signal change (wild-type ribosome) is reported as -1.46% (inactive), the OD600 change is reported as -4.87% and the RFP signal change is reported as -0.359%.
In the case of C[C@@H]1CN([C@H](C)CO)C(=O)c2cccc(NC(=O)Nc3ccc4c(c3)OCO4)c2O[C@H]1CN(C)S(=O)(=O)c1ccccc1, the GFP signal change (wild-type ribosome) is reported as -2.91% (inactive), the OD600 change is reported as -5.67% and the RFP signal change is reported as -1.37%.
With COc1cccc(NC(=O)C2CCCN(c3ncnc4c3nc3n4CCCCC3)C2)c1 (stereo not given) the GFP signal change (wild-type ribosome) was -27.7% (inactive), the OD600 change was -29.9% and the RFP signal change was -2.84%.
With O=C(CSc1nn(-c2ccc(F)cc2)c(=S)s1)NC1CCS(=O)(=O)C1 (stereo not given) the GFP signal change (wild-type ribosome) was 9.16% (inactive), the OD600 change was 9.88% and the RFP signal change was 20.6%.
With CN(C)CCCN(C(=O)c1ccc(S(=O)(=O)N2CCCCCC2)cc1)c1nc2cc3c(cc2s1)OCCO3 the GFP signal change (wild-type ribosome) was -30% (active), the OD600 change was -20.1% and the RFP signal change was 0.23%.
With COc1cc(F)c(C2=CC(=O)CC(C)(C)C2)cc1F the GFP signal change (wild-type ribosome) was -21.1% (active), the OD600 change was -16.7% and the RFP signal change was 2.19%.
With COc1ccc(CN(C)C[C@@H]2Oc3ccc(NS(=O)(=O)c4cn(C)cn4)cc3C(=O)N([C@@H](C)CO)C[C@H]2C)cc1 the GFP signal change (wild-type ribosome) was -0.89% (inactive), the OD600 change was 10.2% and the RFP signal change was -0.875%.
In the case of Cc1onc(-c2c(Cl)cccc2Cl)c1C(=O)NNC(=O)c1c(-c2c(Cl)cccc2Cl)noc1C, the GFP signal change (wild-type ribosome) is reported as -35.2% (active), the OD600 change is reported as -26.9% and the RFP signal change is reported as 1.07%.
With CC(=O)Nc1ccc(C=CC(=O)c2ccc([N+](=O)[O-])cc2)cc1 the GFP signal change (wild-type ribosome) was 5.97% (inactive), the OD600 change was 7.9% and the RFP signal change was -0.138%.
For CC(C)c1ccc(NC(=S)NC2CC3C=CC2C3)cc1 (stereo not given), the GFP signal change (wild-type ribosome) was -37.3% (inactive), the OD600 change was -66.8% and the RFP signal change was 0.867%.
In the case of CCc1ccc(C2=CC(=O)CC(C)(C)C2=O)cc1, the GFP signal change (wild-type ribosome) is reported as 9.3% (inactive), the OD600 change is reported as 6.63% and the RFP signal change is reported as 1.11%.
With O=C(COC(=O)Cc1c[nH]c2ccccc12)NCCc1ccccc1 the GFP signal change (wild-type ribosome) was 1.61% (inactive), the OD600 change was -7.07% and the RFP signal change was 1.57%.
With COc1cc(OC)c(OC)cc1CN1CCN(C(=O)c2cccc3ccccc23)CC1 the GFP signal change (wild-type ribosome) was 9.36% (inactive), the OD600 change was 7.23% and the RFP signal change was 0.512%.
With CCOc1ccc2nc(C(=O)N3CCCC(C)C3)sc2c1 (stereo not given) the GFP signal change (wild-type ribosome) was -6.88% (inactive), the OD600 change was -10.3% and the RFP signal change was -0.532%.
For Cc1ccc(C(=O)OCC(=O)NCc2cc(C)c(O)c(C)c2)cc1S(=O)(=O)N1CCCCC1, the GFP signal change (wild-type ribosome) was -24.5% (active), the OD600 change was -17% and the RFP signal change was -2.51%.
In the case of CC(=O)C12CC(C)=C(C)CC1CC1C3CCC4=CC(=O)CCC4(C)C3CCC12C (stereo not given), the GFP signal change (wild-type ribosome) is reported as -17.6% (active), the OD600 change is reported as 7.85% and the RFP signal change is reported as 5.44%.

Reference: PubChem BioAssay AID720706 (Broad Institute, 2013)
